In PubChem BioAssay:

Key:
[1] = system: Human papillomavirus type 1a protein E7 (residues 44-93); experiment: small molecules binding HPV E7 44-93 – biochemical, small-molecule microarray, residues 44-93, 635 nm fluorescence, primary screen (AID 1108); conditions: fluorescence 635 nm, higher = more signal;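 note: E7 fragment applied at 1 µg/mL in TBST for 1 h at 4 C; score combines spot fluorescence with its signal to noise ratio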
[2] = hepatitis C replication reporter changes, two-sided – Huh7 cells, luciferase reporter, HCV replication inhibitor project, primary screen (AID 1109); conditions: Huh7 HCV replicon luciferase reporter, 48 h; higher = more signal;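 note: huh7 hepatoma cells harbouring a luciferase neomycin HCV replicon reporter; luciferase luminescence as measure of HCV replicon replication; test concentration not given here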
[3] = target: Left-right determination factor 2 (Homo sapiens) (UniProt O00292); experiment: small molecules binding LEFTY2 protein – biochemical, small-molecule microarray, 635 nm fluorescence scan, primary screen (AID 1110); conditions: higher = more signal
Sequence of Left-right determination factor 2 (Homo sapiens) (O00292 whole entry, looked up): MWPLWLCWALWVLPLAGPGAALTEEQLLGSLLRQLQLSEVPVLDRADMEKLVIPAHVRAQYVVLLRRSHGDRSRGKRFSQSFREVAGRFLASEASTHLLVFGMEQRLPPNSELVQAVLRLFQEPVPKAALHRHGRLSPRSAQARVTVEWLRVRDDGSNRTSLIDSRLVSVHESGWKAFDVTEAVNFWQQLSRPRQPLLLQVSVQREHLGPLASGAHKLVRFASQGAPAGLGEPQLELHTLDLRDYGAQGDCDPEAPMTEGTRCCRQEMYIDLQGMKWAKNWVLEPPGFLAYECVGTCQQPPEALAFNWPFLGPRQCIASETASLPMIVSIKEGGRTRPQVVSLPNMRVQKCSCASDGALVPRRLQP

[4] = target: Calmodulin-1 (Homo sapiens) (UniProt P0DP23); experiment: small molecules binding calmodulin-1 with EGTA – biochemical, small-molecule microarray, Cy5-labelled CALM1, profiling panel (AID 1111); conditions: Cy5-CALM1 binding fluorescence, higher = more signal;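 note: labelled calmodulin applied in Tris saline Tween buffer holding calcium plus EGTA and DTT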
[5] = target: Calmodulin-1 (Homo sapiens) (UniProt P0DP23); experiment: small molecules binding Ca-loaded calmodulin-1 – biochemical, small-molecule microarray, Cy5-labelled CALM1, plus calcium, artefact control for SMM control-protein annotation, profiling panel (AID 1112); conditions: Cy5-CALM1 binding fluorescence, higher = more signal;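 note: score merges spot fluorescence with signal to noise from triplicate slides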
[6] = probe aWnt5a binding to arrayed compounds – biochemical, biotinylated probe, 635/667 nm fluorescence, primary screen (AID 1113); conditions: small-molecule microarray, higher = more signal;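 note: score merges 667 nm fluorescence intensity with signal-to-noise per printed feature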
[7] = probe aShh binding to arrayed compounds – biochemical, biotinylated probe, 635/667 nm fluorescence, primary screen (AID 1114); conditions: small-molecule microarray, higher = more signal;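 note: probe is biotin-labelled aShh protein from a stem cell growth factor screen; measures binding of labelled protein to compounds printed on the slide; score merges feature fluorescence at 667 nm with signal-to-noise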
[8] = probe aNog binding to arrayed compounds – biochemical, biotinylated probe, 635/667 nm fluorescence, primary screen (AID 1115); conditions: small-molecule microarray, higher = more signal;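 note: probe is biotinylated aNog protein used at 0.15 µg/mL for 1 h at 4 C; z-score combines 667 nm fluorescence of each spot with its signal to noise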
[9] = target: Torsin-1A-interacting protein 1 (Homo sapiens) (UniProt Q5JTV8); experiment: compound microarray binding of lysate hLAP1 – cell lysate, small-molecule microarray, COS7 lysate, 635/667 nm fluorescence, primary screen (AID 1116); conditions: 635 nm fluorescence, higher = more signal
Sequence of Torsin-1A-interacting protein 1 (Homo sapiens) (Q5JTV8 whole entry, looked up): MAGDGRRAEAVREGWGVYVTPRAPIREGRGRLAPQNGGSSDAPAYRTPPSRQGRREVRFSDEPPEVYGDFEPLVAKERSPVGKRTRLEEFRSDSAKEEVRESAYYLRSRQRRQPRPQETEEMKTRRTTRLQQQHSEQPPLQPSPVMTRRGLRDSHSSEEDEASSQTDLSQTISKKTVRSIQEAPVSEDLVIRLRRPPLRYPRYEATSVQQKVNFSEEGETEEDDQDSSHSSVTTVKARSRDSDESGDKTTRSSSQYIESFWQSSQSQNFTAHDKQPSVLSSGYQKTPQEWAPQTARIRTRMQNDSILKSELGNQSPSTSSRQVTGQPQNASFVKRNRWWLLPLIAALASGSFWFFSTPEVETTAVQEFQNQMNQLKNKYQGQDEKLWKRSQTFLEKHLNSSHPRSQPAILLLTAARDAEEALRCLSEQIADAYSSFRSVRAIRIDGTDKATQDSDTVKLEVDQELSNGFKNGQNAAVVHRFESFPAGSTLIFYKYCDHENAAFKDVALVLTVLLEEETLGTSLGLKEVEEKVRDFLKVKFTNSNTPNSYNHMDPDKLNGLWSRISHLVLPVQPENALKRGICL

[10] = target: Alpha-bungarotoxin (Bungarus multicinctus) (UniProt P60615); experiment: compounds binding labelled alpha-BTX control protein – biochemical, small-molecule microarray, Alexa647 label, 635/667 nm fluorescence, artefact control for SMM control protein annotation, profiling panel (AID 1117); conditions: alpha-BTX-A647 binding fluorescence, higher = more signal
Sequence of Alpha-bungarotoxin (Bungarus multicinctus) (P60615 whole entry, looked up): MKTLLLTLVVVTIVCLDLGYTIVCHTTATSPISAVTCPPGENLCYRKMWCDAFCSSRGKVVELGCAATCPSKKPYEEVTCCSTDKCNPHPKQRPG

SMILES: CCOC(=O)C1=CC[C@@H](c2ccccc2F)N(S(=O)(=O)c2ccc(C)cc2)[C@H]1c1ccccc1
- composite z-score [1]: 1.34
- z-score [2]: -1.43
- composite z-score [3]: 0.364
- composite z-score [4]: 0.509
- composite z-score [5]: -0.355
- composite z-score [6]: -0.0924
- composite z-score [7]: -0.0866
- composite z-score [8]: -0.473
- composite z-score [9]: 0.292
- composite z-score [10]: 0.42

SMILES: COc1ccc(CCNC(=O)[C@@]2(Cc3ccccc3I)c3ccccc3C(=O)N(C3CCCCC3)[C@H]2c2ccc(CO)cc2)cc1
- composite z-score [1]: 1.3
- z-score [2]: -3.2
- composite z-score [3]: -0.425
- composite z-score [4]: 0.902
- composite z-score [5]: 0.609
- composite z-score [6]: -0.0721
- composite z-score [7]: -0.0626
- composite z-score [8]: -0.158
- composite z-score [9]: 0.0805
- composite z-score [10]: 0.678

SMILES: COc1ccc([Si](C)(C)[C@H]2[C@H](CC(=O)N3Cc4ccccc4C[C@H]3CO)O[C@@]3(C(=O)N(Cc4ccc(N5CCOC5=O)cc4)c4ccccc43)[C@@H]2C)cc1
- composite z-score [1]: 0.559
- z-score [2]: -4.15
- composite z-score [3]: 0.843
- composite z-score [4]: -0.766
- composite z-score [5]: -0.665
- composite z-score [6]: -0.0944
- composite z-score [7]: -0.0769
- composite z-score [8]: -0.267
- composite z-score [9]: 0.612
- composite z-score [10]: 1.22

SMILES: [N-]=[N+]=NCc1ccccc1C[C@@]1(C(N)=O)N=C(c2ccc(OCCCO)cc2)O[C@@H]1c1ccccc1
- composite z-score [1]: 1.43
- z-score [2]: -1.74
- composite z-score [3]: -1.41
- composite z-score [4]: 1.85
- composite z-score [5]: 0.989
- composite z-score [6]: -0.0417
- composite z-score [7]: -0.0035
- composite z-score [8]: -0.071
- composite z-score [9]: 2.07
- composite z-score [10]: 2.33

SMILES: CO[C@H]1O[C@H](CO)[C@@H](OC(=O)Nc2ccccc2)[C@H](OC(=O)c2cc3ccccc3[nH]2)[C@H]1OC(=O)c1cc2ccccc2[nH]1
- composite z-score [1]: 0.0679
- z-score [2]: -2.05
- composite z-score [3]: 0.165
- composite z-score [4]: 0.204
- composite z-score [5]: 0.47
- composite z-score [6]: 0.0642
- composite z-score [7]: 0.14
- composite z-score [8]: -0.367
- composite z-score [9]: 0.621
- composite z-score [10]: 0.326

SMILES: CCOC(=O)C1=C[C@@H](c2ccccc2)N(S(=O)(=O)c2ccc(C)cc2)[C@H]1c1ccc(OC)cc1
- composite z-score [1]: 0.796
- z-score [2]: -1.92
- composite z-score [3]: 0.976
- composite z-score [4]: 1.6
- composite z-score [5]: 0.736
- composite z-score [6]: 0.661
- composite z-score [7]: 0.926
- composite z-score [8]: 1.25
- composite z-score [9]: 0.118
- composite z-score [10]: 1.24

SMILES: Cc1ccccc1C(O)C1C=CC2C(=O)NC(=O)C2N1Nc1ccccn1 (stereo not given)
- composite z-score [1]: -0.439
- z-score [2]: 0.331
- composite z-score [3]: 0.263
- composite z-score [4]: -0.285
- composite z-score [5]: -0.206
- composite z-score [6]: -0.221
- composite z-score [7]: -0.349
- composite z-score [8]: -0.0682
- composite z-score [9]: 0.692
- composite z-score [10]: 0.173

SMILES: O=C(NCc1ccc(F)cc1)[C@H]1C[C@H]2C(=O)NCC(=O)N2[C@H]1c1ccc(O)cc1
- composite z-score [1]: 1.03
- z-score [2]: -0.0497
- composite z-score [3]: 0.887
- composite z-score [4]: -0.449
- composite z-score [5]: 0.0871
- composite z-score [6]: -0.0684
- composite z-score [7]: -0.0553
- composite z-score [8]: -0.132
- composite z-score [9]: 0.605
- composite z-score [10]: -0.144

SMILES: O[C@@H](Cc1ccccc1)[C@@H](/C=C/C1CC1)N(CC#Cc1ccccc1)Cc1ccccc1Br
- composite z-score [1]: -0.0988
- z-score [2]: -2.71
- composite z-score [3]: -0.804
- composite z-score [4]: -0.582
- composite z-score [5]: 0.282
- composite z-score [6]: -0.203
- composite z-score [7]: -0.0769
- composite z-score [8]: -0.224
- composite z-score [9]: -0.183
- composite z-score [10]: -0.288

SMILES: CCCCC[C@H]1OC[C@@]23C=C(Br)[C@@H](CC12)[C@@]1(CO1)C3=O (stereo not given in full)
- composite z-score [1]: 0.299
- z-score [2]: -2.3
- composite z-score [3]: 0.058
- composite z-score [4]: -0.554
- composite z-score [5]: -1.31
- composite z-score [6]: -0.16
- composite z-score [7]: 0.0796
- composite z-score [8]: -0.183
- composite z-score [9]: -0.574
- composite z-score [10]: -0.284

SMILES: CCCCC(CC)C(O)C1C=CC2C(=O)N(c3ccccc3)C(=O)C2N1Nc1ccc(C#N)cc1 (stereo not given)
- composite z-score [1]: 1.44
- z-score [2]: -0.67
- composite z-score [3]: 0.111
- composite z-score [4]: 1.35
- composite z-score [5]: 0.467
- composite z-score [6]: 0.267
- composite z-score [7]: 0.348
- composite z-score [8]: 1.97
- composite z-score [9]: 0.336
- composite z-score [10]: 1.45

SMILES: CC1CC/C=C\[C@H]2OC34C=CCN(c5ccc6ccccc6c5)C(=O)[C@H]3N(CCCO)C(=O)[C@@H]4C2C(=O)O1 (stereo not given in full)
- composite z-score [1]: -0.499
- z-score [2]: 0.197
- composite z-score [3]: -1.85
- composite z-score [4]: -0.568
- composite z-score [5]: -0.028
- composite z-score [6]: -0.287
- composite z-score [7]: -0.291
- composite z-score [8]: -0.285
- composite z-score [9]: -0.406
- composite z-score [10]: -0.905

SMILES: COc1ccc(CCNC(=O)[C@@H]2c3ccccc3C(=O)N(C3CCCCC3)[C@H]2c2ccc(CO)cc2)cc1
- composite z-score [1]: 1.48
- z-score [2]: -1.82
- composite z-score [3]: -0.306
- composite z-score [4]: 0.112
- composite z-score [5]: -0.184
- composite z-score [6]: -0.0403
- composite z-score [7]: 0.0098
- composite z-score [8]: -0.402
- composite z-score [9]: -0.17
- composite z-score [10]: 0.371

SMILES: NC(=O)NCC#Cc1ccc2c(c1)[C@]1(C(=O)N2)[C@H](c2ccccc2OCCO)N2[C@H](c3ccccc3)[C@H](c3ccccc3)OC(=O)[C@H]2[C@@H]1C(=O)O
- composite z-score [1]: 1.27
- z-score [2]: -0.331
- composite z-score [3]: -0.351
- composite z-score [4]: 0.505
- composite z-score [5]: 0.629
- composite z-score [6]: -0.169
- composite z-score [7]: -0.0035
- composite z-score [8]: -0.359
- composite z-score [9]: 0.299
- composite z-score [10]: 0.589

SMILES: NCCCCCNC(=O)[C@H]1C[C@H]2C(=O)N3CCC[C@H]3C(=O)N2[C@H]1c1cccc(OCCO)c1
- composite z-score [1]: 1.32
- z-score [2]: 0.5
- composite z-score [3]: -0.397
- composite z-score [4]: 1.35
- composite z-score [5]: 0.684
- composite z-score [6]: 0.0375
- composite z-score [7]: 0.14
- composite z-score [8]: -0.403
- composite z-score [9]: 1.17
- composite z-score [10]: 1.24

SMILES: CCCC[C@@H]1C[C@H]1[C@@H](NC(=O)c1cccs1)c1ccccc1C(F)(F)F
- composite z-score [1]: 1.39
- z-score [2]: 0.758
- composite z-score [3]: -0.363
- composite z-score [4]: 1.72
- composite z-score [5]: 0.763
- composite z-score [6]: -0.001
- composite z-score [7]: 0.663
- composite z-score [8]: 1.52
- composite z-score [9]: 0.582
- composite z-score [10]: 0.881
